Screen size: about 94,000 compounds; about 2,100 (2.2%) were called active. Many of the other results were omitted from the sample, so actives are more common in it than they were. Unmarked numbers belong to inactive results. Rule as the data show it: active = activity change below about -80%; inconclusive = no clear call, values can overlap the other calls; inactive = above that.

This passage reports activity change results from PubChem BioAssay AID1159554 (Broad Institute, 2015).

This assay can be described thus: Dd2 malaria parasite growth inhibition – SYBR Green fluorescence, single dose replicates, primary screen (AID 1159554). Conditions: P. falciparum Dd2 growth, 72 h, at 10 µM, stronger effect = lower value.
On to `COc1ccc2c3c([nH]c2c1)[C@@H](CO)N(C(=O)CC1CC1)CC31CCN(Cc2cccnc2)CC1`, for which the activity change is -7.62%.

With `COc1ccc2c3c([nH]c2c1)[C@@H](CO)N(Cc1cc(F)ccc1F)CC31CCN(C(=O)C2CCC2)CC1`, the activity change is -88% (active).

As to `COc1ccccc1S(=O)(=O)N1C[C@@H](O)COC[C@H]2O[C@H](CC(=O)O)CC[C@@H]21`, the activity change is -3.23%.

Take `C[C@H]1CN([C@@H](C)CO)C(=O)c2ccccc2-c2ccccc2CO[C@H]1CN(C)Cc1ccc(-c2ccccc2)cc1`: the activity change was -88.6% (active).

As to `C[C@@H]1CN([C@H](C)CO)S(=O)(=O)c2ccc(/C=C/c3ccccc3)cc2O[C@@H]1CN(C)Cc1ccccc1`, the activity change is -19.9%.

Take `COc1ccc2c3c([nH]c2c1)[C@@H](CO)N(Cc1ccncc1)CC31CN(C(=O)CN(C)C)C1`: the activity change was -8.59%.

As for `COc1ccc(NC(=O)Nc2ccc3c(c2)C(=O)N([C@H](C)CO)C[C@H](C)[C@@H](CN(C)C(=O)Nc2ccc(OC)cc2)OCCCC[C@H](C)O3)cc1`, the activity change was -22.2%.

Turning to `COCCNC(=O)[C@H]1[C@H](CO)[C@H]2Cn3c(ccc(-c4ccccc4F)c3=O)[C@H]2N1C(=O)C1CCC1`, the activity change is -8.98%.

As for `CCCC#Cc1ccc([C@H]2[C@H]3CN(C(=O)Nc4cccc(F)c4)CC(=O)N3[C@H]2CO)cc1`, the activity change was -4.18%.

Turning to `CC(=O)N1[C@H](CN(C)S(=O)(=O)c2ccccc2)[C@H](c2ccccc2)[C@@H]1CO`, the activity change was 4.68%.

Take `CC(C)NC(=O)Nc1ccc2c(c1)CC(=O)N([C@H](C)CO)C[C@@H](C)[C@@H](CN(C)Cc1ccc(C(=O)Nc3ccccc3N)cc1)O2`: the activity change is -49.7%.

With `O=C(C[C@H]1CC[C@@H](NC(=O)CC2CC2)[C@@H](CO)O1)NCc1ccccc1`, the activity change was 10.8%.

Consider `O=C(Nc1cc(F)ccc1F)N1CC(=O)N2[C@H](CO)[C@@H](c3ccc(-c4cccnc4)cc3)[C@@H]2C1`, for which the activity change is -15.2%.

Take `CC(C)NC(=O)Nc1ccc2c(c1)CC(=O)N([C@@H](C)CO)C[C@@H](C)[C@H](CN(C)CC1CC1)O2`: the activity change is 1.75%.

For `COCC(=O)Nc1ccc2c(c1)OC[C@H](C)N(C)C[C@H](C)[C@@H](OC)CN(C)C2=O`, the activity change was 26.8%.

Consider `C[C@H]1CCCCO[C@H](CN(C)S(=O)(=O)c2ccc(F)cc2)[C@@H](C)CN([C@@H](C)CO)C(=O)c2cc(NS(=O)(=O)c3cn(C)cn3)ccc2O1`, for which the activity change is 9.89%.

As for `CO[C@H]1CN(C)C(=O)c2ccc(NC(=O)Nc3ccc4c(c3)OCO4)cc2OC[C@H](C)NC[C@H]1C`, the activity change is 0.516%.

Take `C[C@@H]1CN([C@@H](C)CO)C(=O)c2cc(NC(=O)Nc3ccc(C(F)(F)F)cc3)ccc2O[C@@H](C)CCCCO[C@@H]1CN(C)C(=O)Nc1cccc2ccccc12`: the activity change is -85.5% (active).

For `C[C@H](CO)N1C[C@H](C)[C@@H](CN(C)C(=O)C2CC2)Oc2cc(-c3cccc(C#N)c3)ccc2S1(=O)=O`, the activity change is -26.1%.

Regarding `CCCNC(=O)N1[C@H](CO)[C@H](c2ccccc2)[C@H]1CNC(=O)C1CCCCC1`, the activity change was 6.57%.

As to `COc1ccc2c3c(n(C)c2c1)[C@H](CO)N(C(=O)CC1CC1)CC31CCN(Cc2nccs2)CC1`, the activity change is -91.8% (active).

In the case of `COc1ccc2c3c([nH]c2c1)[C@H](CO)N(Cc1nccs1)CC31CCN(C(=O)C2CCC2)CC1`, the activity change is -50%.

For `COc1cccc(CN(C)C[C@H]2OCc3ccccc3-c3c(n(C)c4ccccc34)C(=O)N([C@@H](C)CO)C[C@@H]2C)c1`, the activity change is -62%.

For the compound `C[C@@H]1CN([C@H](C)CO)C(=O)c2cc(NC(=O)Nc3ccccc3)ccc2O[C@@H](C)CCCCO[C@H]1CN(C)Cc1ccc(C(F)(F)F)cc1`, the activity change was -85.7% (active).

`O=C(C[C@@H]1C[C@@H]2c3cc(NC(=O)c4ccc5c(c4)OCO5)ccc3O[C@@H]2[C@H](CO)O1)NCCc1ccccc1`: the activity change was -3.19%.

As for `C[C@H]1CN([C@@H](C)CO)S(=O)(=O)c2ccc(C#Cc3cccnc3)cc2O[C@H]1CN(C)C(=O)CN(C)C`, the activity change is -40.6%.

For `CCC(=O)N(C)C[C@H]1Oc2cc(-c3cccc(C#N)c3)ccc2S(=O)(=O)N([C@@H](C)CO)C[C@@H]1C`, the activity change is 7.55%.

On to `CCCN1C[C@H](C)[C@@H](OC)CN(C)C(=O)c2ccc(NC(=O)c3cnccn3)cc2OC[C@H]1C`, for which the activity change is 13.8%.

Turning to `COc1cccc(CNC(=O)C[C@@H]2CC[C@@H]3[C@H](COc4ccc(NC(C)=O)cc4C(=O)N3C)O2)c1`, the activity change was -0.731%.

Take `Cc1ccc(S(=O)(=O)Nc2ccc3c(c2)C(=O)N([C@H](C)CO)C[C@H](C)[C@H](CN(C)C(=O)Nc2ccc4c(c2)OCO4)OCCCC[C@@H](C)O3)cc1`: the activity change is 4.19%.

Turning to `COc1cccc(NC(=O)C[C@H]2CC[C@@H]3[C@@H](COc4ccc(NC(=O)C5CCOCC5)cc4C(=O)N3C)O2)c1`, the activity change is 15.2%.

On to `Cc1ccc(S(=O)(=O)N(C)C[C@H]2OCc3ccccc3-c3ccccc3C(=O)N([C@@H](C)CO)C[C@@H]2C)cc1`, for which the activity change was -59.6%.

As to `C[C@@H]1CN([C@@H](C)CO)C(=O)Cc2cc(NC(=O)CCCN(C)C)ccc2O[C@@H]1CN(C)Cc1ccc(-c2ccccc2)cc1`, the activity change is -71.2%.

Consider `C[C@H]1CN([C@@H](C)CO)S(=O)(=O)c2ccc(C#Cc3ccccc3)cc2O[C@@H]1CN(C)C(=O)C1CC1`, for which the activity change was -86.3% (active).

In the case of `O=C(C[C@H]1CC[C@@H]2[C@H](COC[C@@H](O)CN2Cc2cc(F)cc(F)c2)O1)NC1CCC1`, the activity change is -26.6%.

Take `CCNC(=O)C[C@@H]1CC[C@H]2[C@@H](COc3ccc(NC(=O)Cc4cccs4)cc3C(=O)N2C)O1`: the activity change was 3.93%.

Turning to `C[C@H](CO)N1C[C@H](C)[C@@H](CN(C)Cc2ccc(C(=O)Nc3ccccc3N)cc2)Oc2c(NC(=O)C3CC3)cccc2C1=O`, the activity change was -57.7%.

For the compound `Cc1noc(C)c1S(=O)(=O)Nc1ccc2c(c1)C(=O)N([C@@H](C)CO)C[C@H](C)[C@@H](CN(C)C(=O)Nc1cccc3ccccc13)OCCCC[C@H](C)O2`, the activity change was -88.5% (active).

`C[C@H]1CN([C@@H](C)CO)C(=O)Cc2cc(NS(=O)(=O)c3ccccc3)ccc2O[C@@H]1CN(C)Cc1ccc(C(=O)Nc2ccccc2N)cc1`: the activity change is -81.4% (active).

On to `CC(C)CC#Cc1ccc2c(c1)O[C@@H](CN(C)C(=O)c1ccccc1F)[C@H](C)CN([C@H](C)CO)S2(=O)=O`, for which the activity change is -71.3%.

In the case of `COc1ccccc1-c1ccc2c(c1)O[C@H](CN(C)S(=O)(=O)c1ccc(C)cc1)[C@@H](C)CN([C@H](C)CO)S2(=O)=O`, the activity change was -80.6% (active).

Take `COc1ccccc1C#Cc1ccc([C@@H]2[C@H](CO)N3CCCCN(C(=O)C4CCCC4)C[C@@H]23)cc1`: the activity change was -47.8%.

Consider `COc1ccc2c3c([nH]c2c1)[C@@H](CO)N(Cc1cccc(F)c1)CC31CN(CC2CC2)C1`, for which the activity change is -82.5% (active).

With `C[C@H]1CN([C@@H](C)CO)C(=O)c2cc(/C=C/c3ccccc3)cnc2O[C@@H]1CN(C)C(=O)NC1CCCCC1`, the activity change is -82.8% (active).
